The source of these data is PubChem BioAssay (Tox21).

A short description of assay [1]: qHTS assay to identify small molecule antagonists of the glucocorticoid receptor (GR) signaling pathway - cell viability counter screen (AID 720693). Also: nearly all actives have a fitted effect of over 55% in size. On the technique in general: Quantitative high-throughput screening tests each substance at several concentrations.
Assay [2] is described as follows: qHTS assay for identifying genotoxic compounds that show differential cytotoxicity against isogenic chicken DT40 cell lines with known DNA damage response pathways - wild type cell line (AID 743012). Also: nearly all actives have a fitted effect of over 60% in size. Also: potency is read from the fitted curve at half-maximal effect. In a few lines: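 Luminescent ATP viability signal (CellTiter-Glo, 30 min RT) recorded after wild type DT40 cells were incubated with compounds for 40 h at 37 C/5% CO2.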

Assay [3] can be described thus: qHTS assay for identifying genotoxic compounds that show differential cytotoxicity against isogenic chicken DT40 cell lines with known DNA damage response pathways - Rev3 mutant cell line (AID 743014). Also: nearly all actives have a fitted effect of over 55% in size. Also: potency is read from the fitted curve at half-maximal effect.
The nature of assay [4]: qHTS assay for identifying genotoxic compounds that show differential cytotoxicity against isogenic chicken DT40 cell lines with known DNA damage response pathways - Rad54/Ku70 mutant cell line (AID 743015). Also: nearly all actives have a fitted effect of over 60% in size. Also: potency is read from the fitted curve at half-maximal effect.
Assay [5] can be described thus: qHTS assay to identify small molecule antagonists of the androgen receptor (AR) signaling pathway - cell viability counter screen (AID 743033; also: nearly all actives have a fitted effect of over 45% in size; also: potency is read from the fitted curve at half-maximal effect).
Assay [6] is described as follows: qHTS assay to identify small molecule antagonists of the androgen receptor (AR) signaling pathway using the MDA cell line - cell viability counter screen (AID 743041; also: nearly all actives have a fitted effect of over 45% in size; also: potency is read from the fitted curve at half-maximal effect). In a few lines: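 qHTS viability read-out; MDA-kb2 AR-luc; R1881-stimulated; 16 h exposure at 37C, 0% CO2; CellTiter-Fluor, 30 min; fluorescence intensity.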
The target in assay [7] is Androgen receptor (Homo sapiens) (UniProt P10275). The assay can be described thus: qHTS assay to identify small molecule antagonists of the androgen receptor (AR) signaling pathway (AID 743035; active = well fitted inhibition curve with a large enough effect in the signal ratio in the repeat runs, not every such curve was filed as active; the % refers to the signal ratio). In short, it runs like this:
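Quantitative HTS of the Tox21 10K library used HEK293 AR-UAS-bla cells stimulated with R1881 alongside compound for 16 h at 37C, followed by beta-lactamase FRET detection (LiveBLAzer B/G, 2 h, RT).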

For assay [8] the target is unchanged. The assay can be described thus: qHTS assay to identify small molecule agonists of the androgen receptor (AR) signaling pathway (AID 743036; active = well fitted activation curve with a large enough effect in the signal ratio in the repeat runs, with a control signal flat, not every such curve was filed as active; the % refers to the signal ratio; also: potency is read from the fitted curve at half-maximal effect). In short, it runs like this: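 Activation was read as beta-lactamase FRET signal from LiveBLAzer B/G substrate, added for 2 h at room temperature. Before that, GeneBLAzer AR-UAS-bla GripTite (HEK293) cells had 16 h compound exposure at 37C.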

Assay [9] has the same target. The assay can be described thus: qHTS assay to identify small molecule agonists of the androgen receptor (AR) signaling pathway using the MDA cell line (AID 743040; also: nearly all actives have a fitted effect of over 20% in size; also: potency is read from the fitted curve at half-maximal effect). In short, it runs like this:
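Agonist activity is measured as luciferase luminescence in human MDA-kb2 cells whose MMTV reporter responds to both AR and GR. Compounds in DMSO incubate 16 h at 37C, 0% CO2, and ONE-Glo is read after 30 min.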

For assay [10] the target is unchanged. The assay can be described thus: qHTS assay to identify small molecule antagonists of the androgen receptor (AR) signaling pathway using the MDA cell line (AID 743042; also: nearly all actives have a fitted effect of over 55% in size). In a few lines:
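MDA-kb2 cells (human breast carcinoma, stably carrying an MMTV-luciferase reporter responsive to AR and GR) were plated at 3,000 cells/well and preincubated 5 hr at 37C, then given compound plus R1881 agonist for 16 h. ONE-Glo luminescence was read.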

SMILES strings stand for the structures. Values joined by “and” are separate entries in the source; they are usually repeats but may differ in a detail not shown here. Equal values may be shown once. Inconclusive results are not listed. More than one record can exist for a structure, and the calls need not agree. Active and inactive are the calls of the source. Unless noted, calls follow the shape of the dose curve; as a rule, active = well fitted curve in the direction sought with a large enough effect in the repeat runs; inconclusive = weak or mixed curves; inactive = no such curve, though single readings can be large; an effect the other way counts as inactive or inconclusive.

Androgen receptor (Homo sapiens), sequence (P10275 whole entry, looked up): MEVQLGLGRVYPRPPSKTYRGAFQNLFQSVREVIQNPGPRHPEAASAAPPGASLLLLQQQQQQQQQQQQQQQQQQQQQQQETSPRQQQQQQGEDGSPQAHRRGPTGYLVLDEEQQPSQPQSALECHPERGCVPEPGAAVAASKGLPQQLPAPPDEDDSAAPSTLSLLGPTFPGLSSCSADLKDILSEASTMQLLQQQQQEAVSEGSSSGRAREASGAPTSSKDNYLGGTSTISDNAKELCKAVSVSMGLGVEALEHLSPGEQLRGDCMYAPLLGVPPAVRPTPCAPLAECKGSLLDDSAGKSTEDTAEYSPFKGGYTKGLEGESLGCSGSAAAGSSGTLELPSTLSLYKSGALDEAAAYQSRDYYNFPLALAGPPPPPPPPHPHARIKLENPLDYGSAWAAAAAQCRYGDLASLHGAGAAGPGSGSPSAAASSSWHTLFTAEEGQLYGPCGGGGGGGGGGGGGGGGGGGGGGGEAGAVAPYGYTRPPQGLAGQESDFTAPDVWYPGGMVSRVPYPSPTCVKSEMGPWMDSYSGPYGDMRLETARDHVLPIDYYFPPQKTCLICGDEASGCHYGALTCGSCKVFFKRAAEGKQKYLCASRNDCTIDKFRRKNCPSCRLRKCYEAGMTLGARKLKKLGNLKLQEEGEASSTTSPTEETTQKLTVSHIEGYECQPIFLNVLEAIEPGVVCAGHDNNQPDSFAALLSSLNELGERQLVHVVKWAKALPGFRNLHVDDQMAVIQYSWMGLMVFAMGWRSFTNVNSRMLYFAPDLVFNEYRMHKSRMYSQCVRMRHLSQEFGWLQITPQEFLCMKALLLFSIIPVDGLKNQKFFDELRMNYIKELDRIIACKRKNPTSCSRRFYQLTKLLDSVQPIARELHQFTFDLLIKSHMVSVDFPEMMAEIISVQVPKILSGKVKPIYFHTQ

On to `O=C=NCCCCCCN=C=O`, for which, in assay [1], the molecule was called inactive. Also, the Potency entry in assay [2], in assay [3], in assay [4], in assay [5] and in assay [6] was “inactive” each time.
As to `O=C(O)c1ccccc1C(c1ccc(O)cc1)c1ccc(O)cc1`, the result in assay [1], in assay [7] and in assay [10] was inactive. For the same molecule, the Potency result in assay [2], in assay [3], in assay [5], in [8], in assay [9] and in [6] was “inactive” throughout.
`O=C(CC(C(=O)OC1CCCCC1)S(=O)(=O)O)OC1CCCCC1` (stereo not given): the outcome in assay [1] was inactive. Moreover, the Potency result was “inactive and 17 µM (active)” in assay [2]; “inactive and 17 µM (active)” in [3]; “inactive and 12 µM (active)” in assay [4]. Also, the Potency entry in assay [5] and in assay [6] was “inactive” each time.
Take `OCCOCCOCCO`: the outcome in assay [1], in assay [7] and in assay [10] was inactive. The Potency entry in assay [2], in assay [3], in assay [5], in assay [8], in [9] and in assay [6] was “inactive” throughout.
Regarding `CC(=O)OCC(=O)[C@@]12N=C(C)O[C@@H]1C[C@H]1[C@@H]3CCC4=CC(=O)C=C[C@]4(C)[C@H]3[C@@H](O)C[C@@]12C`, the result in assay [1] was inactive. For the same molecule, the Potency entry in assay [2], in assay [3], in assay [4], in assay [5] and in assay [6] was “inactive” each time.
With `CCCCCCCCCC`, in assay [1], the molecule was classed as inactive. Besides, the Potency entry in assay [2], in [3], in [4], in [5] and in [6] was “inactive” in each case.
On to `CCCCN(CCCC)CCCC`, for which the call in assay [1] was inactive. The Potency entry in assay [2], in assay [3], in assay [4], in [5] and in assay [6] was “inactive” each time.
For the molecule `ON=C1CCCCC1`, the molecule was classed as inactive in assay [1]. Also, the Potency result in assay [2], in assay [3], in assay [4], in assay [5] and in assay [6] was “inactive” in each case.
For `CCCCCCCCCCCCCCO`, in assay [1], the outcome was inactive. The Potency entry in assay [2], in [3], in [4], in [5] and in [6] was “inactive” each time.
As to `OCCOCCN1CCN(C2=Nc3ccccc3Sc3ccccc32)CC1`, the outcome in assay [1] was inactive. Further, the Potency in [2] was 29.8 µM (active) and 8.41 µM (active); in [3], 26.6 µM (active) and 9.44 µM (active); in assay [4], 26.6 µM (active); in [5] it was “inactive and 26.8 µM (active)”. Also, in [6], the Potency result is “inactive”.
As to `Cc1cccc(O)c1`, in assay [1], the molecule was called inactive. Further, the Potency entry in assay [2], in assay [3], in [4], in assay [5] and in assay [6] was “inactive” throughout.
For `CC(=O)Nc1cccc(O)c1`, in [1], the molecule was called inactive. The Potency result in [2], in assay [3], in assay [5] and in assay [6] was “inactive” throughout.
In the case of `C[C@H]1C[C@@H]2[C@H]([C@@H](O)C[C@@]3(C)[C@H]2CC[C@]3(O)C(=O)CO)[C@@]2(C)C=CC(=O)C=C12`, the outcome in [1] and in assay [10] was inactive. The Potency entry in assay [2], in assay [3], in assay [5] and in assay [6] was “inactive” each time. The Potency in [8] is 32.3 nM (active) and 49 nM (active); in assay [9], 50.7 nM (active) and 38.6 nM (active).
In the case of `Nc1ccccc1[N+](=O)[O-]`, the call in assay [1] was inactive. In addition, the Potency entry in assay [2], in assay [3], in [4], in [5] and in [6] was “inactive” in each case.
As for `CCCCCCOCCO`, in assay [1], the molecule was called inactive. Besides, the Potency entry in [2], in assay [3], in [4], in [5] and in [6] was “inactive” throughout.
In the case of `C#CCN(C)Cc1ccccc1`, in assay [1], the call was inactive. For the same molecule, the Potency entry in [2], in [3], in assay [4], in assay [5] and in assay [6] was “inactive” throughout.
Regarding `C=CCNC(N)=S`, the molecule was called inactive in assay [1]. Moreover, the Potency entry in assay [2], in assay [3], in assay [4], in [5] and in assay [6] was “inactive” each time.
Turning to `C=C(C)C(=O)Nc1ccc(Cl)c(Cl)c1`, in assay [1], the molecule was called inactive. Also, the Potency entry in assay [2], in [3], in assay [4] and in assay [6] was “inactive” each time.
As to `O=C(O)c1cc(C(=O)O)cc(S(=O)(=O)O)c1`, the molecule was called inactive in assay [1]. In addition, the Potency entry in assay [2], in assay [3], in assay [4], in assay [5] and in [6] was “inactive” throughout.
Regarding `CCc1cccc(C)c1N`, the call in assay [1], in [7] and in assay [10] was inactive. Further, the Potency result in [2], in assay [3], in [5], in assay [8], in assay [9] and in assay [6] was “inactive” in each case.
On to `Oc1cccc2ccccc12`, for which the molecule was classed as inactive in [1]. Also, the Potency entry in assay [2], in assay [3], in assay [4], in assay [5] and in assay [6] was “inactive” in each case.
For `C=C(C)C(=O)OCCOCCOCCOC(=O)C(=C)C`, in assay [1], the call was inactive. Also, the Potency result in [2], in assay [3], in [4], in [5] and in [6] was “inactive” each time.
With `O=C(O)c1cc(=O)c2c(OCC(O)COc3cccc4oc(C(=O)O)cc(=O)c34)cccc2o1`, the molecule was classed as inactive in assay [1]. For the same molecule, the Potency result in assay [2], in assay [3], in [4], in [5] and in assay [6] was “inactive” throughout.
Turning to `O=[N+]([O-])c1ccc(/C=C/c2ccc([N+](=O)[O-])cc2S(=O)(=O)O)c(S(=O)(=O)O)c1`, in assay [1], the molecule was called inactive. For the same molecule, the Potency result in assay [2], in assay [3], in [5] and in [6] was “inactive” each time.
Turning to `c1ccc2scnc2c1`, the result in [1] was inactive. Besides, the Potency entry in assay [2], in assay [3], in [5] and in [6] was “inactive” each time.
On to `CC(c1cc2ccccc2s1)N(O)C(N)=O` (stereo not given), for which the outcome in assay [1], in [7] and in assay [10] was inactive. Moreover, the Potency result in [2], in assay [3], in assay [5], in [8], in assay [9] and in assay [6] was “inactive” in each case.
Regarding `CCCCCC(N)=O`, in assay [1], the molecule was called inactive. Also, the Potency result in assay [2], in assay [3], in assay [4], in assay [5] and in assay [6] was “inactive” throughout.
Take `Cc1cccnc1`: the molecule was called inactive in assay [1]. The Potency entry in [2], in assay [3], in assay [4], in assay [5] and in assay [6] was “inactive” each time.
As for `FC(F)(F)c1ccc(Cl)c(Cl)c1`, the molecule was classed as inactive in [1], in assay [7] and in assay [10]. Besides, the Potency entry in [2], in [3], in [5], in assay [8], in [9] and in assay [6] was “inactive” in each case.
Take `CCCCOC(=O)COc1ccc(Cl)cc1Cl`: the call in assay [1] was inactive. The Potency entry in assay [2], in assay [3], in assay [4], in assay [5] and in [6] was “inactive” in each case.
In the case of `CCCCC(CC)COC(=O)C(C#N)=C(c1ccccc1)c1ccccc1` (stereo not given), the outcome in assay [1] was inactive. The Potency in assay [2] was 11.9 µM (active); in assay [4] it was 13.3 µM (active) and inactive. The Potency result in [3], in [5] and in [6] was “inactive” throughout.
Consider `C[C@H]1C[C@H]2[C@@H]3CCC4=CC(=O)C=C[C@]4(C)[C@@]3(F)[C@@H](O)C[C@]2(C)[C@@]1(O)C(=O)CO`, for which the molecule was called inactive in assay [1]. The Potency result in assay [2], in assay [5] and in [6] was “inactive” each time. In addition, the Potency in assay [3] is 27.3 µM (active); in assay [4] it was “inactive and 68.6 µM (active)”.
Take `CC(=O)CC(=O)Nc1ccccc1`: the molecule was classed as inactive in assay [1]. Also, the Potency entry in [2], in assay [3], in [4], in [5] and in assay [6] was “inactive” throughout.
With `Nc1cc([N+](=O)[O-])ccc1O`, the outcome in assay [1] and in assay [10] was inactive. The Potency entry in assay [2], in [3], in [5], in assay [8] and in assay [9] was “inactive” throughout. Further, the Potency in assay [6] was 54.5 µM (active) and 60.8 µM (active).
Regarding `OCC(CO)(CBr)CBr`, the outcome in assay [1] was inactive. The Potency result in assay [2], in assay [3], in assay [4], in assay [5] and in [6] was “inactive” throughout.
`CCCCC(CC)CO` (stereo not given): the molecule was called inactive in [1]. Moreover, the Potency entry in assay [2], in [3], in [4], in [5] and in [6] was “inactive” throughout.
For `CC1CCC(C(C)C)C(O)C1` (stereo not given), the molecule was classed as inactive in assay [1], in [7] and in assay [10]. In addition, the Potency entry in assay [2], in assay [3], in assay [5], in [8], in assay [9] and in assay [6] was “inactive” each time.
Regarding `CN(C)CCOCCN(C)C`, the molecule was classed as inactive in assay [1]. In addition, the Potency entry in assay [2], in assay [3], in assay [4], in assay [5] and in [6] was “inactive” each time.
In the case of `CC1=C(C)S(=O)(=O)CCS1(=O)=O`, in assay [7], the outcome was inactive.
Consider `c1ccc2c(c1)ccc1ccccc12`, for which the molecule was classed as inactive in assay [7] and in assay [10].
For `CCCCCCCCCCCCOCCO`, the call in assay [10] was inactive.
